Source: PMC7862700, “An all-to-all approach to the identification of sequence-specific readers for epigenetic DNA modifications on cytosine”

Key:
Assay in all cases: DAPPL (digital affinity profiling via proximity ligation, sequencing); 10 mM Tris-HCl pH 7.5, 50 mM NaCl, 1 mM DTT, 4% glycerol, room temperature, 30 min; GST-TFs on glutathione beads, 16-mer random dsDNA library, 0.1% formaldehyde crosslink after washing; high values mean tight binding
Settings in all cases: protein: recombinant; tags: N-terminal GST; dsDNA, one strand shown
FLI1 = target: T1, FLI1 (Homo sapiens, UniProt Q01543 1-452)
T1 sequence: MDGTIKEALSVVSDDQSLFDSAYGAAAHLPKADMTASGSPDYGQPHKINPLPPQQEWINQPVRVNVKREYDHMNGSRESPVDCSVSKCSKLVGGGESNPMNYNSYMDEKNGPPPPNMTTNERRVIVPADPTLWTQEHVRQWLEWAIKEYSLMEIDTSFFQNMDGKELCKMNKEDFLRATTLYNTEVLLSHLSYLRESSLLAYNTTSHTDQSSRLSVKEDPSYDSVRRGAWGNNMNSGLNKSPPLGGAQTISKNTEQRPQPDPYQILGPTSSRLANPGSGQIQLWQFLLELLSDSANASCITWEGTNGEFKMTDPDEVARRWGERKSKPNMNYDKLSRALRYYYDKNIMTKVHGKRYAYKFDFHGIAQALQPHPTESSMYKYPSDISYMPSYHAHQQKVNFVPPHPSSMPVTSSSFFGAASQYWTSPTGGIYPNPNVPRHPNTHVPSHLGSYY
In short: (§1)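 Human transcription factors were made in yeast as GST fusions, captured on glutathione beads and barcoded with DNA. With a tag-only sample included, the pool was incubated with 200 nmole of a random double-stranded 16-mer DNA library in Tris/NaCl/DTT/glycerol buffer at room temperature for 30 min, then crosslinked with 0.1% formaldehyde after washing, ligated by proximity, amplified and sequenced. For binding signal, each hexamer's read frequency for a factor is divided by its frequency for the tag-only sample.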

GABPA = target: T2, GABPA (Homo sapiens, UniProt Q06546 1-454)
T2 sequence: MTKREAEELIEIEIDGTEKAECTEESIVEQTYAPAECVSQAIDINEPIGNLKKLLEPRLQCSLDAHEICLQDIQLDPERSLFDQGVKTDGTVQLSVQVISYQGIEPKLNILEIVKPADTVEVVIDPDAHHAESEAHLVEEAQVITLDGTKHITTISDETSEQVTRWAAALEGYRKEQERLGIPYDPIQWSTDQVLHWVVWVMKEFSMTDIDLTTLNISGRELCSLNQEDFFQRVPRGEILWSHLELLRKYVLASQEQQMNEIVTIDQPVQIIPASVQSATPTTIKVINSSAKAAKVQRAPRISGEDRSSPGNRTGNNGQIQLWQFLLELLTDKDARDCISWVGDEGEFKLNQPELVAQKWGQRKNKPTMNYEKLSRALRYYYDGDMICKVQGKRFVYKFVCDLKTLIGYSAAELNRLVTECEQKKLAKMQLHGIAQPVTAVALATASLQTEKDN
In short: as §1

ELF1 = ELF1 (Homo sapiens, UniProt P32519 1-619)
ELF1, sequence (P32519 whole entry): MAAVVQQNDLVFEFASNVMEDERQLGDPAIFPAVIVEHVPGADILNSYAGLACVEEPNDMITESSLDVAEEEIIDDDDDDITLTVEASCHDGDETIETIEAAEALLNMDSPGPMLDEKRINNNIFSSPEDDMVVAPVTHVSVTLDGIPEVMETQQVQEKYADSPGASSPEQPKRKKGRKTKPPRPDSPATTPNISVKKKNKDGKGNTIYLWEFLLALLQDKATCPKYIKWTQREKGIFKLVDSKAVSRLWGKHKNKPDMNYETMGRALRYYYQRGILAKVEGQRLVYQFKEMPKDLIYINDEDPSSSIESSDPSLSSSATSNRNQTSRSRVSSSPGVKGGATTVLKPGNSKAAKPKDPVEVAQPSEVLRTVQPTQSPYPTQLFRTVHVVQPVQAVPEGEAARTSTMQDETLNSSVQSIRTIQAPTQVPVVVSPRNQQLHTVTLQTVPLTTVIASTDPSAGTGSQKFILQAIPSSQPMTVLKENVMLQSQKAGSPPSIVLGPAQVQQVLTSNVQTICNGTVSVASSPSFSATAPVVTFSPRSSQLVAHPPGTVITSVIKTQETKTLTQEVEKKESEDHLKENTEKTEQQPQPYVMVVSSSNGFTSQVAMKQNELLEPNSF
In short: as §1

SPIB = SPIB (Homo sapiens, UniProt Q01892 1-262)
SPIB, sequence (Q01892 whole entry): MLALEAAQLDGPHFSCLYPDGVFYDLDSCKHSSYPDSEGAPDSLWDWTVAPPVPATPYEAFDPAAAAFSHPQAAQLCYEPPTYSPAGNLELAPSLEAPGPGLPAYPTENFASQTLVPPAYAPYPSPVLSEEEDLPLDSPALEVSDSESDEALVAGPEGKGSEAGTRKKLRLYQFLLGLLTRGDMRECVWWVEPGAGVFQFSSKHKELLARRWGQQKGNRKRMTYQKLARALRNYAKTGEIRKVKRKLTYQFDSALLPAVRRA
In short: as §1

ELF4 = ELF4 (Homo sapiens, UniProt Q99607 1-663)
ELF4, sequence (Q99607 whole entry): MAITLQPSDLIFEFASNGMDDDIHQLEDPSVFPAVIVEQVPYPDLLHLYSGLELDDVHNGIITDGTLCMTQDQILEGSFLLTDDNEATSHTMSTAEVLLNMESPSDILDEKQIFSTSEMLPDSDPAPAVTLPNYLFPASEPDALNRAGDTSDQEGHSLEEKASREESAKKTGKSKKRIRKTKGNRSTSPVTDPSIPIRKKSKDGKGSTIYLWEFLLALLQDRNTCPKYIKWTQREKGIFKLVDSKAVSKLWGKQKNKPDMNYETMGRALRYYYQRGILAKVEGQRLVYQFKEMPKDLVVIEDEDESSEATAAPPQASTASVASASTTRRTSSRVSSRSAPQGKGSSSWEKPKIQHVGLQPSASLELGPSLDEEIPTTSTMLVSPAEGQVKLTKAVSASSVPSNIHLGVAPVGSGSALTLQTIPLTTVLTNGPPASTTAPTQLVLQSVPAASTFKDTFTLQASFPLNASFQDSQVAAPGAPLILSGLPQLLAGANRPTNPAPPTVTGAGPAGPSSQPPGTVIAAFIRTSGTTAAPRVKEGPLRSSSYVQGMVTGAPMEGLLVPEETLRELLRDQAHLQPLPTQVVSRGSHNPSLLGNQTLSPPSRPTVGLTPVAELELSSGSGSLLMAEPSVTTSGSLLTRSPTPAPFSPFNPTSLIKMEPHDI
In short: as §1

ELK4 = target: T3, ELK4 (Homo sapiens, UniProt P28324-2 1-405)
T3 sequence: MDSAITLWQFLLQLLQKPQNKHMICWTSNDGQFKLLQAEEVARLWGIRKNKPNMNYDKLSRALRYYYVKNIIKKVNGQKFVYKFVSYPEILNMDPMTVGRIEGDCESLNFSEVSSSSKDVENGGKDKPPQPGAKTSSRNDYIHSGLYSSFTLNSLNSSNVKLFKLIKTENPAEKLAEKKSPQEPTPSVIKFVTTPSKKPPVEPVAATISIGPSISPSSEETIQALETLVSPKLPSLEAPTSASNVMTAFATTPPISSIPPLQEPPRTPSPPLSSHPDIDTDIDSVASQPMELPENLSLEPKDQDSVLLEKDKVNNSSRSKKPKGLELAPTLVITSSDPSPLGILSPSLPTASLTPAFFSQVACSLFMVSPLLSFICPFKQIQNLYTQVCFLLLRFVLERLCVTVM
In short: as §1

ETV2 = target: T4, ETV2 (Homo sapiens, UniProt O00321 1-342)
T4 sequence: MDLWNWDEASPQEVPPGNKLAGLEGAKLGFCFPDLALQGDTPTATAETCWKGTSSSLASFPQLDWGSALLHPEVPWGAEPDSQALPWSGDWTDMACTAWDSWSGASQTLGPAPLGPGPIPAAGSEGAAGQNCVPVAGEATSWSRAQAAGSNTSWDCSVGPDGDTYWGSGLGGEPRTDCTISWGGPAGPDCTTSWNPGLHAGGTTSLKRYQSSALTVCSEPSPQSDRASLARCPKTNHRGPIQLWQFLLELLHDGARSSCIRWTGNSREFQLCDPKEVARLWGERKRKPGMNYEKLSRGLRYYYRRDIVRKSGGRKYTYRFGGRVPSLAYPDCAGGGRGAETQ
In short: as §1

ELF3 = target: T5, ELF3 (Homo sapiens, UniProt P78545 1-371)
T5 sequence: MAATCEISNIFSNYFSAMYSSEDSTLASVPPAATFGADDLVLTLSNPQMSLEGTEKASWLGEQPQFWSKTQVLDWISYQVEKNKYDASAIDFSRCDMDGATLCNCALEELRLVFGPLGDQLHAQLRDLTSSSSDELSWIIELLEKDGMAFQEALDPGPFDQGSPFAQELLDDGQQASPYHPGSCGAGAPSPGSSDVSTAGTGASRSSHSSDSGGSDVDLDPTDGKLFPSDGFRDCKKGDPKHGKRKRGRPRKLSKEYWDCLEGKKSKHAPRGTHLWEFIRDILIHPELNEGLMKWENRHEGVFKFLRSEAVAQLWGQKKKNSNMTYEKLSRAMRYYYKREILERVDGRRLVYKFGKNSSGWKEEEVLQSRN
In short: as §1

ETV1 = ETV1 (Homo sapiens, UniProt P50549 1-477)
ETV1, sequence (P50549 whole entry): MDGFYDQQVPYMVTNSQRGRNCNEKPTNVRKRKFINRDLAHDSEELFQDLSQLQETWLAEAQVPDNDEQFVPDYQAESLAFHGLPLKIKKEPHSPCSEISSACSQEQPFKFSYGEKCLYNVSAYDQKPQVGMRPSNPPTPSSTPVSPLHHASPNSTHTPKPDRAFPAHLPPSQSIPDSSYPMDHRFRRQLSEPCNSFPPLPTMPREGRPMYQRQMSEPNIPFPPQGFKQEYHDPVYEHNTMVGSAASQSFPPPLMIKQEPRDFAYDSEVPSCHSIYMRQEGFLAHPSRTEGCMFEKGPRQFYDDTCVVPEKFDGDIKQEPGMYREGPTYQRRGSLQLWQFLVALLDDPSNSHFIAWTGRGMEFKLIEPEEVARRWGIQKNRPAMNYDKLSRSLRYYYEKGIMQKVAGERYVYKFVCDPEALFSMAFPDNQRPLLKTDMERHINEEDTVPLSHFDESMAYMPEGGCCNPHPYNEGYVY
In short: as §1

ERF = target: T6, ERF (Homo sapiens, UniProt P50548 1-548)
T6 sequence: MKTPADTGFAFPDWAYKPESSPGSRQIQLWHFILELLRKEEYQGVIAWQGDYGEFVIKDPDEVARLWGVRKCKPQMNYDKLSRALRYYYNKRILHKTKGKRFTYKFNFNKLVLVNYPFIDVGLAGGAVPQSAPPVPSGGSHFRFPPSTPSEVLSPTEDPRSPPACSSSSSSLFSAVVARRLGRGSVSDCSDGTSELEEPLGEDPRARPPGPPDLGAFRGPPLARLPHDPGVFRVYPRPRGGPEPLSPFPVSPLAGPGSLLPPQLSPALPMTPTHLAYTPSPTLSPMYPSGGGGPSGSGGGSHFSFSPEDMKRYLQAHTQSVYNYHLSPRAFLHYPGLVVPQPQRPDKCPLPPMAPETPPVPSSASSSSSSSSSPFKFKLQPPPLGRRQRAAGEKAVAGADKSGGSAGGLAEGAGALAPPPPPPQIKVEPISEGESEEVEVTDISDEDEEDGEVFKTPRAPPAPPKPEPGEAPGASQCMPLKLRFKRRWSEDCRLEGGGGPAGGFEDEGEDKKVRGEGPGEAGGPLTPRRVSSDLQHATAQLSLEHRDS
In short: as §1

ETV3L = target: T7, ETV3L (Homo sapiens, UniProt Q6ZN32 1-361)
T7 sequence: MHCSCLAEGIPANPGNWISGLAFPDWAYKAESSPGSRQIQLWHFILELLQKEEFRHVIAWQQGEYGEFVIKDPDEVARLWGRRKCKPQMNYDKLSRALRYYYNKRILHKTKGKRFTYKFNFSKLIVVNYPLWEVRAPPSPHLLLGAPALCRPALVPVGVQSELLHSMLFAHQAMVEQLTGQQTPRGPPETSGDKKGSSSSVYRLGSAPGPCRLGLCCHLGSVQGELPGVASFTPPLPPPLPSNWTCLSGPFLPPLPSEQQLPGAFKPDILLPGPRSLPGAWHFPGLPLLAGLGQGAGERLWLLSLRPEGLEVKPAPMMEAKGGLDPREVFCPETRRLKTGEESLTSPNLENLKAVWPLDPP
In short: as §1

ETS2 = target: T8, ETS2 (Homo sapiens, UniProt P15036 1-469)
T8 sequence: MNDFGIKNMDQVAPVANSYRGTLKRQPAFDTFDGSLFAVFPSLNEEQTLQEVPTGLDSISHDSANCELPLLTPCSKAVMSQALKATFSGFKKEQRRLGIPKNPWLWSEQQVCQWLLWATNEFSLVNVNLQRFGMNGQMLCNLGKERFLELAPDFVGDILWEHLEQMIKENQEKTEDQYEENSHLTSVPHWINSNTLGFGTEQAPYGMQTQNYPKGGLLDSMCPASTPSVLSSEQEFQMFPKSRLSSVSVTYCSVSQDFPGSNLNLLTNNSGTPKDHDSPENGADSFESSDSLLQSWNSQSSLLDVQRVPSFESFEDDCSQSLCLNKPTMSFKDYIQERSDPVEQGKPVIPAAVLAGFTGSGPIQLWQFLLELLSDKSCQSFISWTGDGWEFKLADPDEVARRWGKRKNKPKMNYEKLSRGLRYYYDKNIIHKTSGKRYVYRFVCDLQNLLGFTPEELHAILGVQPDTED
In short: as §1

ETV3 = target: T9, ETV3 (Homo sapiens, UniProt P41162-2 1-143)
T9 sequence: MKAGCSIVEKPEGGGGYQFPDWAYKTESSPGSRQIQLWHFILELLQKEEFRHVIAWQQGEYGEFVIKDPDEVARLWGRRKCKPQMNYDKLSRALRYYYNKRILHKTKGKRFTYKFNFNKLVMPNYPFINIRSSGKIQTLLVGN
In short: as §1

ETV6 = ETV6 (Homo sapiens, UniProt P41212 1-452)
ETV6, sequence (P41212 whole entry): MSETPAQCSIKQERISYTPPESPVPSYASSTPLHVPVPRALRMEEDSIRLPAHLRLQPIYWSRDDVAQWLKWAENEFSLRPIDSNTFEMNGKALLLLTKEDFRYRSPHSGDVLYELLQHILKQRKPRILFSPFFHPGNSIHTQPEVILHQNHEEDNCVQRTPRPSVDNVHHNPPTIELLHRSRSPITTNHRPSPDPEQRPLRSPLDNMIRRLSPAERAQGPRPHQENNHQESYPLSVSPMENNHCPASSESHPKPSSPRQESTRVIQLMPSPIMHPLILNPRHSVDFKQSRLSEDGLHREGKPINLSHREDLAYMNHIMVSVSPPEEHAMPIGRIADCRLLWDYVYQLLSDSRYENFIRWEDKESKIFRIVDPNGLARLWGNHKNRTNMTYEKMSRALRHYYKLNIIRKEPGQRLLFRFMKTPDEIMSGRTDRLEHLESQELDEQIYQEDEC
In short: as §1

ELK1 = target: T10, ELK1 (Homo sapiens, UniProt P19419 1-428)
T10 sequence: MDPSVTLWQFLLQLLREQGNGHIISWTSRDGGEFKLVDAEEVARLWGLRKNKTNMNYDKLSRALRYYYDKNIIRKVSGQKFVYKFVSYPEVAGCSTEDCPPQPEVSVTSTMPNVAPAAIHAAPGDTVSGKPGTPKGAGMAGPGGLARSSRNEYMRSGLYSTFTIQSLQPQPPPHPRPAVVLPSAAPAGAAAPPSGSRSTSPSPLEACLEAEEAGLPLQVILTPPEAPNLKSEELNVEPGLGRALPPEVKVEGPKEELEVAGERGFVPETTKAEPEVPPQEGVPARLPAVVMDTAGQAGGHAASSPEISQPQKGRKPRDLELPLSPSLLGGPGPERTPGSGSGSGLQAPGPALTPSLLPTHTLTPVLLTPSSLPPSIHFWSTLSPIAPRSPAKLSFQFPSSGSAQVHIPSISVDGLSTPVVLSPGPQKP
In short: as §1

ETV7 = target: T11, ETV7 (Homo sapiens, UniProt Q9Y603 1-341)
T11 sequence: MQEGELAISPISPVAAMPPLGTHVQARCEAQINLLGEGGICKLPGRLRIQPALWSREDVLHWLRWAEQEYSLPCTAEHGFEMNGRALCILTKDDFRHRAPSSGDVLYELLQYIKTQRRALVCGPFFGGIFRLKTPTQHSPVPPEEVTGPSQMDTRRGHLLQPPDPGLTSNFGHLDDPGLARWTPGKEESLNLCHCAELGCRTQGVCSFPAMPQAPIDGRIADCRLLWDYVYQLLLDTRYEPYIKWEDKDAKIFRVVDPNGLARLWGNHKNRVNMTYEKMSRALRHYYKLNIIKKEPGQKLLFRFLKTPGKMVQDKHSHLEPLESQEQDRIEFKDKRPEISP
In short: as §1

TGTCAA
binding signal (FLI1): 1.02 fold enrichment (6-mer frequency, TF over GST control) | binding signal (GABPA): 1.01 fold enrichment (6-mer frequency, TF over GST control) | binding signal (ELF1): 1.05 fold enrichment (6-mer frequency, TF over GST control) | binding signal (SPIB): 1.02 fold enrichment (6-mer frequency, TF over GST control) | binding signal (ELF4): 1.08 fold enrichment (6-mer frequency, TF over GST control) | binding signal (ELK4): 1.11 fold enrichment (6-mer frequency, TF over GST control) | binding signal (ETV2): 1 fold enrichment (6-mer frequency, TF over GST control) | binding signal (ELF3): 1.15 fold enrichment (6-mer frequency, TF over GST control) | binding signal (ETV1): 1.06 fold enrichment (6-mer frequency, TF over GST control) | binding signal (ERF): 1.07 fold enrichment (6-mer frequency, TF over GST control) | binding signal (ETV3L): 1.07 fold enrichment (6-mer frequency, TF over GST control) | binding signal (ETS2): 1.03 fold enrichment (6-mer frequency, TF over GST control) | binding signal (ETV3): 1.08 fold enrichment (6-mer frequency, TF over GST control) | binding signal (ETV6): 1.04 fold enrichment (6-mer frequency, TF over GST control)

CACCCA
binding signal (FLI1): 1.1 fold enrichment (6-mer frequency, TF over GST control) | binding signal (ELK1): 1.12 fold enrichment (6-mer frequency, TF over GST control) | binding signal (GABPA): 1.11 fold enrichment (6-mer frequency, TF over GST control) | binding signal (ELF1): 1.01 fold enrichment (6-mer frequency, TF over GST control) | binding signal (SPIB): 1.03 fold enrichment (6-mer frequency, TF over GST control) | binding signal (ELF4): 1.12 fold enrichment (6-mer frequency, TF over GST control) | binding signal (ELK4): 1.04 fold enrichment (6-mer frequency, TF over GST control) | binding signal (ELF3): 1.14 fold enrichment (6-mer frequency, TF over GST control) | binding signal (ERF): 1.06 fold enrichment (6-mer frequency, TF over GST control) | binding signal (ETV7): 1.03 fold enrichment (6-mer frequency, TF over GST control)
